We go through 4 compounds from PubChem BioAssay (NCI).

The structures appear in SMILES notation. The panel holds about 83,000 compounds, 20% with a hit somewhere; the sample as a whole holds those more often.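 Percent growth is the endpoint: 0 to 100 indicates growth inhibition (40 means 60% inhibition), 0 means no net growth, and negative values indicate cell death.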 A number with no mark means an inactive call. The source made the active and inactive calls. How the source made its calls: active means growth percent below 10; inactive means the rest.

What all share (assay): NCI-60 one-dose screen, 48 h (100 = growth as untreated, 0 = no growth, -100 = all killed)
Holding throughout (settings): 10 µM unless noted

Assay [1] deals with SK-MEL-2 melanoma.
Assay [2] concerns EKVX NSCLC.
Assay [3] has as its system UO-31 renal.
Assay [4] relates to TK-10 renal.
Assay [5] relates to ACHN renal.
Assay [6] has as its system CAKI-1 renal.
The test system of assay [7] is A498 renal.
In assay [8] the test system is MOLT-4 leukemia.
Assay [9] relates to SN12C renal.
Assay [10] deals with CCRF-CEM leukemia.

With `O=C(O)c1ccc(-n2cc(CNc3cccc(Cl)c3)c(-c3ccc(F)cc3)n2)cc1`, the growth in [1] is 96.1%; in assay [2], 90.5%; in assay [3] it was 94.4%; in [4], 127%; in assay [5], 89.6%; in assay [6], 89.9%. The growth was 72.5% in assay [7] and 80% in assay [8].
Consider `CN(C)CCCOc1ccc2c(c1)CN(C(=O)c1cc(C(=O)N3Cc4cccc(F)c4C3)ccc1O)C2`, for which the growth in assay [1] was 117%; in [9], 99.4%; in assay [3] it was 95.3%; in [4], 122%; in assay [5] it was 106%; in assay [6], 95.8%. For the same compound, the growth in assay [7] was 97.1%; in assay [10], 98.1%; in assay [8] it was 97.5%.
Turning to `N/C(=N\C(N)=N\c1nc2ccccc2s1)c1ccncc1Cl`, the growth in [1] is 35.3%; in assay [9], 35.8%; in assay [3] it was 34.6%; in assay [4], 129%; in assay [5], 37.7%; in [6], 37.5%. Further, the growth was 65.3% in assay [7], 10.7% in assay [10] and 23.9% in assay [8].
On to `c1cn2c(ccc3nc(-c4cn[nH]c4)c4c(c32)CCCC4)n1`, for which the growth in assay [1] was -5.11% (active); in assay [2] it was 90.2%; in [3] it was 23%; in assay [4] it was 30.8%; in assay [5], 26.4%; in assay [6], 16.5%. The growth in assay [7] was -4.01% (active); in assay [10], 81.2%; in assay [8] it was 83.4%.
